# In ChEMBL document CHEMBL1961873, “Compounds: GSK PKIS; Assays: Nanosyn kinase panel” (2012):
# Legend:
# [1] = target: 5'-AMP-activated protein kinase catalytic subunit alpha-2 (Homo sapiens) (UniProt P54646); settings: at 1 µM
# [2] = target: T1, NUAK family SNF1-like kinase 1 (Homo sapiens) (UniProt O60285); settings: at 0.1 µM
# T1 sequence (whole entry): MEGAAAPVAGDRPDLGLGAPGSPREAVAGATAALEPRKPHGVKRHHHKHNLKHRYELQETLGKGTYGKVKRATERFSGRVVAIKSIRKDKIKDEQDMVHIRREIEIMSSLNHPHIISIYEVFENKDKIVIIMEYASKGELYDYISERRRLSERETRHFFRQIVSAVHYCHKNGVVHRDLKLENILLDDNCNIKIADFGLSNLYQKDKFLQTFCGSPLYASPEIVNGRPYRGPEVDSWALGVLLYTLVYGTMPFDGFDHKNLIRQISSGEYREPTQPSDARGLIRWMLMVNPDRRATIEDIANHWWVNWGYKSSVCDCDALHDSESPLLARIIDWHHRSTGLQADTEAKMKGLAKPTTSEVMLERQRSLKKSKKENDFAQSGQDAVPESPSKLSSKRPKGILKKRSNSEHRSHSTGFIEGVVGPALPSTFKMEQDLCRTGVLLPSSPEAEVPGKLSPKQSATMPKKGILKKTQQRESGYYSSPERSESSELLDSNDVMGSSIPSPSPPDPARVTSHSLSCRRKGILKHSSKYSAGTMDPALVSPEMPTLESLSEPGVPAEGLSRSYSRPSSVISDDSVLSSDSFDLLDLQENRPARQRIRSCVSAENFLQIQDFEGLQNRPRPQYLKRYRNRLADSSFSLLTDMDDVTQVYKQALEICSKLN
# [3] = target: T1, NUAK family SNF1-like kinase 1 (Homo sapiens); settings: at 1 µM
# [4] = target: T2, Serine/threonine-protein kinase BRSK1 (Homo sapiens) (UniProt Q8TDC3); settings: at 0.1 µM
# T2 sequence (whole entry): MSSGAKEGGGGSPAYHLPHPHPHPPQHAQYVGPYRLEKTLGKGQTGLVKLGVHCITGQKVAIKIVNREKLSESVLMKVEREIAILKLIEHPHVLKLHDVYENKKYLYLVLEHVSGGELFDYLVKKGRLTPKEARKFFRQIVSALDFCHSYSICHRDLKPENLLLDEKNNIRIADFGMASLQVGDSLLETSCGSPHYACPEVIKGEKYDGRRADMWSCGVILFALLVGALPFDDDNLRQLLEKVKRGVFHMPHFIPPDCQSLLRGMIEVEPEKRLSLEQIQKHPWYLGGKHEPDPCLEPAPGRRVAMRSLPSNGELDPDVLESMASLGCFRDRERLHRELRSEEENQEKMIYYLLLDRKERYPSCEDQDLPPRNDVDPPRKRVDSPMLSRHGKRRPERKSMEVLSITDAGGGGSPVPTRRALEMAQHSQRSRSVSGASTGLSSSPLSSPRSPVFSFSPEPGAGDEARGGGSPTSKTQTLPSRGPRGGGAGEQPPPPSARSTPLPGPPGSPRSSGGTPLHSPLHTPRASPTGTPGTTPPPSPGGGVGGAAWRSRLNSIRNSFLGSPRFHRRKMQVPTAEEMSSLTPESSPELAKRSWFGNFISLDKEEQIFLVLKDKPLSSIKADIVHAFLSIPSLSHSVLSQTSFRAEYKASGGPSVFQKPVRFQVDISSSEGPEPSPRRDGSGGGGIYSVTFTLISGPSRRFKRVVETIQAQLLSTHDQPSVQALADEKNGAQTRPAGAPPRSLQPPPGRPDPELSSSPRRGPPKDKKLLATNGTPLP
# [5] = target: T2, Serine/threonine-protein kinase BRSK1 (Homo sapiens); settings: at 1 µM
# [6] = target: T3, Serine/threonine-protein kinase BRSK2 (Homo sapiens) (UniProt Q8IWQ3); settings: at 0.1 µM
# T3 sequence (whole entry): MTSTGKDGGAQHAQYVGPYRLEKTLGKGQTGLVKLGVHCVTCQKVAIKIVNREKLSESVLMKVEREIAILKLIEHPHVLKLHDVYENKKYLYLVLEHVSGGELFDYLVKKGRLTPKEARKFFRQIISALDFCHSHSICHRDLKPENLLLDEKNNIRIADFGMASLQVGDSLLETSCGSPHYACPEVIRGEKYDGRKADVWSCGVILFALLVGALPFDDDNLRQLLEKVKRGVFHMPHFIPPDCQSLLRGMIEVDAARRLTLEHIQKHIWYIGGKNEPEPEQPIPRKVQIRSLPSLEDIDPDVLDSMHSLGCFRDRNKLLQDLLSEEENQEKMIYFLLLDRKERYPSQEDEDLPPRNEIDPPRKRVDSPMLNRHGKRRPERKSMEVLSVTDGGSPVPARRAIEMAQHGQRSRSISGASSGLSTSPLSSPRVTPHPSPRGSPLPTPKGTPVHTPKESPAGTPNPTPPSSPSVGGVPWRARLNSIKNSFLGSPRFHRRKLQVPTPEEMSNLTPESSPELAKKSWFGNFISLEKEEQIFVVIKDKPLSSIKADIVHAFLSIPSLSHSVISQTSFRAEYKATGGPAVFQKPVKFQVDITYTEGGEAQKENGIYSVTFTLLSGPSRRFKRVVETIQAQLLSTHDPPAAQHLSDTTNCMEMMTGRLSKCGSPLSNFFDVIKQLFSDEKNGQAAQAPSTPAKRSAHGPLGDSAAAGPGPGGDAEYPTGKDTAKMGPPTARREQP
# [7] = target: T3, Serine/threonine-protein kinase BRSK2 (Homo sapiens); settings: at 1 µM
# [8] = target: Calcium/calmodulin-dependent protein kinase type 1D (Homo sapiens) (UniProt Q8IU85); settings: at 0.1 µM
# [9] = target: Calcium/calmodulin-dependent protein kinase type 1D (Homo sapiens) (UniProt Q8IU85); settings: at 1 µM
# [10] = target: Calcium/calmodulin-dependent protein kinase type II subunit alpha (Homo sapiens) (UniProt Q9UQM7); settings: at 0.1 µM
# [11] = target: Calcium/calmodulin-dependent protein kinase type II subunit alpha (Homo sapiens) (UniProt Q9UQM7); settings: at 1 µM
# [12] = target: Calcium/calmodulin-dependent protein kinase type II subunit delta (Homo sapiens) (UniProt Q13557); settings: at 0.1 µM
# [13] = target: Calcium/calmodulin-dependent protein kinase type II subunit delta (Homo sapiens) (UniProt Q13557); settings: at 1 µM
# [14] = target: T4, Calcium/calmodulin-dependent protein kinase type IV (Homo sapiens) (UniProt Q16566); settings: at 0.1 µM
# T4 sequence (whole entry): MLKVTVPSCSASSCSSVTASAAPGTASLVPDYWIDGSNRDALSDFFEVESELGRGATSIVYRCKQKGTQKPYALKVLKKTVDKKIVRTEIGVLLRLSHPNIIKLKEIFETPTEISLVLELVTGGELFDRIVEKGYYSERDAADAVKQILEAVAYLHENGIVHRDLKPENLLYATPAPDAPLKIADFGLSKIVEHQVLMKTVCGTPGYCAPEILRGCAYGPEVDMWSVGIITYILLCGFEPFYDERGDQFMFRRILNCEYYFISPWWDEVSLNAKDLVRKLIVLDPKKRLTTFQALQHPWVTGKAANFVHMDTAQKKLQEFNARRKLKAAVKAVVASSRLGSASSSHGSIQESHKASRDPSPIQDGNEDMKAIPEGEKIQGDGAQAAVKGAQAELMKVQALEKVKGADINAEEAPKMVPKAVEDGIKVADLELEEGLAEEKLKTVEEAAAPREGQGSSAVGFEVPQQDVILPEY
# [15] = target: T4, Calcium/calmodulin-dependent protein kinase type IV (Homo sapiens); settings: at 1 µM
# [16] = target: T5, Serine/threonine-protein kinase Chk1 (Homo sapiens) (UniProt O14757); settings: at 0.1 µM
# T5 sequence (whole entry): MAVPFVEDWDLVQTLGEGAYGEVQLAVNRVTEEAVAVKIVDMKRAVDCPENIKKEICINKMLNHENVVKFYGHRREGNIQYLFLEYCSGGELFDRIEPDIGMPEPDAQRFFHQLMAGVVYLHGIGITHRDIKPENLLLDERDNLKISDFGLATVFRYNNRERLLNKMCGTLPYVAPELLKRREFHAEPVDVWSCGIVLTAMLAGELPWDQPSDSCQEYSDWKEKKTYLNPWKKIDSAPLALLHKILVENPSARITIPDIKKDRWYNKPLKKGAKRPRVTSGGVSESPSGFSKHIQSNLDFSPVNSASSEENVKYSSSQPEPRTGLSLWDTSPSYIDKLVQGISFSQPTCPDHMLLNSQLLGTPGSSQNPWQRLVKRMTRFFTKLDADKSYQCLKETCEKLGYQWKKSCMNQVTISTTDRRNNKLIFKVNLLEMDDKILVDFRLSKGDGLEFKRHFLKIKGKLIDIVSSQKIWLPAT
# [17] = target: T5, Serine/threonine-protein kinase Chk1 (Homo sapiens); settings: at 1 µM
# [18] = target: Serine/threonine-protein kinase Chk2 (Homo sapiens) (UniProt O96017); settings: at 0.1 µM
# [19] = target: Serine/threonine-protein kinase Chk2 (Homo sapiens) (UniProt O96017); settings: at 1 µM
# [20] = target: Death-associated protein kinase 1 (Homo sapiens) (UniProt P53355); settings: at 0.1 µM;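 also: reported figure is the mean inhibition of DAPK1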
# Sequence of Death-associated protein kinase 1 (Homo sapiens) (P53355 whole entry, looked up): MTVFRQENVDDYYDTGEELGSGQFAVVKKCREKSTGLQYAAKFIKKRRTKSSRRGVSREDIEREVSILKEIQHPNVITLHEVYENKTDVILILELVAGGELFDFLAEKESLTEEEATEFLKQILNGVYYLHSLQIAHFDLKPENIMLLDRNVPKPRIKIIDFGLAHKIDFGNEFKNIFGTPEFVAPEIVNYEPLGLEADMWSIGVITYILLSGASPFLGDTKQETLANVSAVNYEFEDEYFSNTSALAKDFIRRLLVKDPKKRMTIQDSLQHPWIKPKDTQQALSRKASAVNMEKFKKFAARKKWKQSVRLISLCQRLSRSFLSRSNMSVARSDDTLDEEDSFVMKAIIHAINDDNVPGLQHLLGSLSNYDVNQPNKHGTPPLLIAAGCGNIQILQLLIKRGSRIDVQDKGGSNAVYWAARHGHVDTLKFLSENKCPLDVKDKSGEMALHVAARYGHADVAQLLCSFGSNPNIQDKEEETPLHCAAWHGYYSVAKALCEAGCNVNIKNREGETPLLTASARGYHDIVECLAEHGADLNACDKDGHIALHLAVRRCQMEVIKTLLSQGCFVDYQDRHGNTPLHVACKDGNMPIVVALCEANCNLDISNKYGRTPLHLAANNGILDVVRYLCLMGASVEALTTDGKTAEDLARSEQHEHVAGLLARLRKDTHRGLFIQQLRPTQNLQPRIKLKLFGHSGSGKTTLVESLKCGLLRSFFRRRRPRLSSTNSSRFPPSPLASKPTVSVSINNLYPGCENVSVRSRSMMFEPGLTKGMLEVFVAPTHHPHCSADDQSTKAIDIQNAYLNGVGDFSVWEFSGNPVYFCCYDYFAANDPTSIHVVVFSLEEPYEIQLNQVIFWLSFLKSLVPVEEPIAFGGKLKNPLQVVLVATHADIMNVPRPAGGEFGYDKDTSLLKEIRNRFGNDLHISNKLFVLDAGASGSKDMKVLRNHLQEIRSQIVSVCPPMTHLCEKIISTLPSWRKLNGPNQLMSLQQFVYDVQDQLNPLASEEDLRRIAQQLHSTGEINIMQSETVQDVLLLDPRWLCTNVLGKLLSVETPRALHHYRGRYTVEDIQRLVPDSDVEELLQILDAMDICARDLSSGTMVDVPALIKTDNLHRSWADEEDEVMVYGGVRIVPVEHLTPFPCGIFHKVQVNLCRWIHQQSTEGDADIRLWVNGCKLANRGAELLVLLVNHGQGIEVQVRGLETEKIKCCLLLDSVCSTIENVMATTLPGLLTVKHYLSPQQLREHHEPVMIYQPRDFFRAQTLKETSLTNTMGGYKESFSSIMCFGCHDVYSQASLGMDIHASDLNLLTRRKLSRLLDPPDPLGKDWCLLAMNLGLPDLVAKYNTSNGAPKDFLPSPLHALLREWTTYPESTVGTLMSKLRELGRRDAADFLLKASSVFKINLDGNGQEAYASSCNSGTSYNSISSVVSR
# Sequence of Serine/threonine-protein kinase Chk2 (Homo sapiens) (O96017 whole entry): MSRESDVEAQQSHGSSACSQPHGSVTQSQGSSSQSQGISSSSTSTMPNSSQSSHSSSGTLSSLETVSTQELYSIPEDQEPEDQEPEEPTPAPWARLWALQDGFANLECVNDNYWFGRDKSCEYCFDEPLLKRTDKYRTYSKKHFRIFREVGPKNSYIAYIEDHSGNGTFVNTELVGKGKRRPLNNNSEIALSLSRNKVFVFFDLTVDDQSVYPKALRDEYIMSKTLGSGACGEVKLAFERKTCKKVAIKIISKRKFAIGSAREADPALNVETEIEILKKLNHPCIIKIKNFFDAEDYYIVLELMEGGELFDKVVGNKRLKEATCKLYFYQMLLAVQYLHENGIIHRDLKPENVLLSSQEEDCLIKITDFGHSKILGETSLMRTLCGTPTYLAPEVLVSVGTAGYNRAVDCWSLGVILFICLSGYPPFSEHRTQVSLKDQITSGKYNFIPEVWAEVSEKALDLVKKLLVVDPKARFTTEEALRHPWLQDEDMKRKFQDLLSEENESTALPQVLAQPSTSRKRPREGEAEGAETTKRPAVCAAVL
# Sequence of Calcium/calmodulin-dependent protein kinase type II subunit alpha (Homo sapiens) (Q9UQM7 whole entry): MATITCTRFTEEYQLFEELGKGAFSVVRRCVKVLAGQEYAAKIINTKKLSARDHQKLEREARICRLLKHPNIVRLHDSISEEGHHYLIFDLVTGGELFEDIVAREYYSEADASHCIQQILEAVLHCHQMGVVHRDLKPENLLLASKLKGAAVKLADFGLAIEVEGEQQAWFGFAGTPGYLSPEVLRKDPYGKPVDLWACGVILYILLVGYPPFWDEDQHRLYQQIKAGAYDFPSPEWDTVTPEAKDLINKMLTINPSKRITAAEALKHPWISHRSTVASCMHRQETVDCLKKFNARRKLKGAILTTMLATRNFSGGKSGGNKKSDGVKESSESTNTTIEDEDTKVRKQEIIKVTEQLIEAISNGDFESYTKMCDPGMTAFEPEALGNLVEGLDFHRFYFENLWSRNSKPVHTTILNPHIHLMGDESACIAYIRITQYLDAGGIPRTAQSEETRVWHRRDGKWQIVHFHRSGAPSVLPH
# Sequence of Calcium/calmodulin-dependent protein kinase type 1D (Homo sapiens) (Q8IU85 whole entry, looked up): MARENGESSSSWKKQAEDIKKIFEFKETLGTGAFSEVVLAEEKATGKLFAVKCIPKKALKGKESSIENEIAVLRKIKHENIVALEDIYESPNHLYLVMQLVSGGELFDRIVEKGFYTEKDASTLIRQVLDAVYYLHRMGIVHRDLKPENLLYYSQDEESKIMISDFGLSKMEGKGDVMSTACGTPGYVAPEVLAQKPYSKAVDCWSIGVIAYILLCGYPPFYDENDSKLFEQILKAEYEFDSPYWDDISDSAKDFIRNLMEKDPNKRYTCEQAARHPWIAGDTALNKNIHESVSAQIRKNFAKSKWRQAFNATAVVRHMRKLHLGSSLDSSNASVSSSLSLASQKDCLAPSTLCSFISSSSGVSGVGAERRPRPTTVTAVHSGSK
# Sequence of 5'-AMP-activated protein kinase catalytic subunit alpha-2 (Homo sapiens) (P54646 whole entry, looked up): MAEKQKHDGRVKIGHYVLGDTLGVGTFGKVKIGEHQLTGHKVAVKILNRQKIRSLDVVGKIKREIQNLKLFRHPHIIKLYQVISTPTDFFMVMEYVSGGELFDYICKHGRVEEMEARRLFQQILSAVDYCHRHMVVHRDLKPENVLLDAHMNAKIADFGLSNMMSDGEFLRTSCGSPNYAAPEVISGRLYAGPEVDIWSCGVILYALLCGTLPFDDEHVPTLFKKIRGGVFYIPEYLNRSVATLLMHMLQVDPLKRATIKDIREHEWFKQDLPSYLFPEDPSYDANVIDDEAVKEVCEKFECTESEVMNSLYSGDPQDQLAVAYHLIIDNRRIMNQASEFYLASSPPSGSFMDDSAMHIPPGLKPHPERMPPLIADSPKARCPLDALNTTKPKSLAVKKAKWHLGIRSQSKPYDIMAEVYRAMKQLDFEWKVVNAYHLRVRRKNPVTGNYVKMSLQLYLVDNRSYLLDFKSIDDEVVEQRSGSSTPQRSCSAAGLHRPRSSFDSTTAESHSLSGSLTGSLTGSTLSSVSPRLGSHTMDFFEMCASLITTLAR
# Sequence of Calcium/calmodulin-dependent protein kinase type II subunit delta (Homo sapiens) (Q13557 whole entry): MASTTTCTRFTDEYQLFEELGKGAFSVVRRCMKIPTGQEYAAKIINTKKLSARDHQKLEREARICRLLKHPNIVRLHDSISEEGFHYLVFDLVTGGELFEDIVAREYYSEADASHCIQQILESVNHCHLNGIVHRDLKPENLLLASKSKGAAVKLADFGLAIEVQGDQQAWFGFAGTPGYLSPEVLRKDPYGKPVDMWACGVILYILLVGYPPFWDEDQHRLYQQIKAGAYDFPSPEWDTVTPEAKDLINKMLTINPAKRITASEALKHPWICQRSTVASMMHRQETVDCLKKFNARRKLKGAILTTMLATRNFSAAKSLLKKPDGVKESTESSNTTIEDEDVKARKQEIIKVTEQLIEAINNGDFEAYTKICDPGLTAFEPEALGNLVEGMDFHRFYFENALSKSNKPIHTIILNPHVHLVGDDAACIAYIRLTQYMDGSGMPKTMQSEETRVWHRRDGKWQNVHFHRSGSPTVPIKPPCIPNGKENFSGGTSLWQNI
SMILES,inhibition [1],inhibition [2],inhibition [3],inhibition [4],inhibition [5],inhibition [6],inhibition [7],inhibition [8],inhibition [9],inhibition [10],inhibition [11],inhibition [12],inhibition [13],inhibition [14],inhibition [15],inhibition [16],inhibition [17],inhibition [18],inhibition [19],inhibition [20]
CN(C)c1cc2c(Nc3ccc4nc(Cc5ccccc5)[nH]c4c3)ncnc2cn1,4.85%,0.74%,1.76%,3.31%,4.38%,3.85%,4.52%,1.13%,0.72%,4.11%,4.09%,4.46%,4.05%,1.47%,-2.01%,7.31%,6.99%,2.75%,9.92%,5.94%
N#Cc1c(NC(=O)c2cccc3ccccc23)sc2c1CCCC2,5.58%,1.58%,–,2.23%,3.56%,1.18%,6.1%,1.08%,2.77%,1.29%,1.93%,2.34%,4.57%,2.05%,1.58%,7.17%,10.4%,6.18%,6.56%,8.89%
CCn1c(-c2nonc2N)nc2c(C#CC(C)(C)O)nc(CN3CCCC3)cc21,6.62%,-8.68%,2.69%,0.47%,2.17%,1.38%,3.23%,1.23%,2.08%,-0.97%,0.03%,-0.33%,1.82%,-3.55%,1.55%,–,-2.45%,-1.49%,0.49%,0.05%
Fc1cccc(COc2ccc(Nc3ncnc4sc(-c5cccs5)cc34)cc2Cl)c1,0.62%,4.02%,7.65%,0.56%,-0.44%,0.22%,1.9%,-1.31%,0.18%,-3%,-2.43%,-0.89%,1.53%,–,-0.72%,-6.44%,-5.05%,-6.31%,-6.27%,-9.21%
CS(=O)(=O)CCNCc1nc(-c2ccc3ncnc(Nc4ccc(F)c(Cl)c4)c3c2)cs1,1.32%,2.92%,2%,0.92%,1.59%,2.32%,6.52%,1.26%,1.23%,5.16%,3.45%,1.76%,3.83%,-0.31%,0.31%,2.71%,3.9%,-0.4%,1.15%,4.88%
CS(=O)(=O)Nc1ccc(N/C=C2\C(=O)Nc3ccccc32)cc1,4.21%,12.6%,43.9%,2.83%,16.5%,4.09%,30.6%,-1.16%,0.24%,-3.83%,-2.22%,-2.44%,4.73%,-0.09%,-1.35%,-0.22%,5.75%,-1.67%,10.4%,-1.81%
CCn1c(-c2nonc2N)nc2c(C#CC(C)(C)O)nc(OC[C@@H](N)c3ccccc3)cc21,21.1%,28%,94.5%,0.41%,4.9%,0.42%,5%,0.26%,2.9%,-2.45%,0.34%,-0.01%,1.5%,2.61%,3.39%,-5.33%,7.52%,-5.8%,1.05%,-8.66%
